A number with no mark means an inactive call. Results filed as inconclusive are left out. Calls of active or inactive are those of the source. Unless noted, calls follow the shape of the dose curve; as a rule, active = well fitted curve in the direction sought with a large enough effect in the repeat runs; inconclusive = weak or mixed curves; inactive = no such curve, though single readings can be large; an effect the other way counts as inactive or inconclusive.

Experiment [1] is described as follows: qHTS assay to identify small molecule agonists of the hypoxia (HIF-1) signaling pathway - cell viability counter screen (AID 1224844; calls by dose curve; also: % is scaled to controls: 0 for no effect and ±100 for the full control effect; nearly all actives have a fitted effect of over 50% in size). A digest of the protocol:
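Multiplexed with the HRE beta-lactamase assay, this viability read used CellTiter-Glo luminescence (30 min, RT) on HRE-bla ME-180 cells treated 17 hrs with compounds in 0.5% dialyzed FBS medium.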

A short description of experiment [2]: qHTS assay to identify small molecule agonists of H2AX (AID 1224845; active = well fitted activation curve with a large enough effect in the signal ratio in the repeat runs, not every such curve was filed as active; the % refers to the signal ratio; also: % is scaled to controls: 0 for no effect and ±100 for the full control effect). A digest of the protocol: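 Phospho-H2AX Ser139 measured by HTRF (ex 320 nm; em 665 and 620 nm) after 24 hr antibody incubation. Compounds, 15 concentrations, 0.76% DMSO, were applied to CHO-K1 cells for 3hr at 37C before lysis.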
Experiment [3] can be described thus: qHTS assay to identify small molecule agonists of the hypoxia (HIF-1) signaling pathway (AID 1224846; active = well fitted activation curve with a large enough effect in the signal ratio in the repeat runs, not every such curve was filed as active; the % refers to the signal ratio; also: % is scaled to controls: 0 for no effect and ±100 for the full control effect). A digest of the protocol: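 Hypoxia-pathway activation was scored as increased beta-lactamase from an HRE-controlled reporter in ME-180 cells; plated at 2,000 cells per well with 0.5% dialyzed FBS, they were exposed 17 hrs to compounds and then given CCF4-AM.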
On the technique in general: qHTS replaces the single test concentration by a dilution series.

The nature of experiment [4]: qHTS assay to identify small molecule antagonists of the estrogen related receptor (ERR) signaling pathway from Tox21 library (AID 1224848). Also: potency is read from the fitted curve at half-maximal effect; nearly all actives have a fitted effect of over 50% in size. In outline:
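Reading was by luminescence 30 min after ONE-Glo addition. Before that, ERR cells at 2,000 per well had rested 6 h at 37 C/5% CO2 and then received pin-tooled compounds in DMSO for 18 h at 37 C.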

A short description of experiment [5]: qHTS assay to identify small molecule agonists of the estrogen related receptor (ERR) signaling pathway from Tox21 library (AID 1224849; calls by dose curve; also: % is scaled to controls: 0 for no effect and ±100 for the full control effect; nearly all actives have a fitted effect of over 15% in size). The settings on record: ERR reporter cell line, ONE-Glo luciferase, 18 h; at 92.4 µM (top of the series) unless noted. In outline:
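Six hours post-seeding at 37 C/5% CO2, ERR cells receive DMSO-solubilised compounds; after 18 h at 37 C, ONE-Glo reagent is applied and luminescence recorded.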

Experiment [6] is described as follows: qHTS RealTime-Glo MT Cell Viability Assay in HepG2 cells - 24 hour (AID 1224867). Also: nearly all actives have a fitted effect of over 50% in size. Also: potency is read from the fitted curve at half-maximal effect. In outline:
(§1)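 Real-time, nonlytic viability: 600 HepG2 cells/well mixed with NanoLuc enzyme plus prosubstrate; 5 h settle, compound (DMSO) added by pintool; luminescence monitored over 40 h at 37 C.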

The nature of experiment [7]: A CellTox Green Cytotoxicity Assay to monitor cytotoxicity in HEK293 cells - 0 hour (AID 1224869). Also: % is scaled to controls: 0 for no effect and ±100 for the full control effect; nearly all actives have a fitted effect of over 50% in size. In outline:
(§2)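 Seeding of HEK293 cells together with cytotoxicity dye preceded a 5 h incubation at 37 C/5% CO2. Test compounds in DMSO were then added and fluorescence monitored across 40 h.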

Experiment [8] in a line: qHTS RealTime-Glo MT Cell Viability Assay in HepG2 cells - 40 hour (AID 1224870). Also: nearly all actives have a fitted effect of over 50% in size. Also: potency is read from the fitted curve at half-maximal effect. In outline: (§3)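 Real-time viability: cells seeded at 600 per well together with NanoLuc and cell-permeant prosubstrate, compounds added after 5 h incubation. Luminescence tracked at 0, 8, 16, 24, 32 and 40 h of exposure.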
Experiment [9] is described as follows: A CellTox Green Cytotoxicity Assay to monitor cytotoxicity in HEK293 cells - 40 hour (AID 1224871). Also: % is scaled to controls: 0 for no effect and ±100 for the full control effect; nearly all actives have a fitted effect of over 45% in size. In outline:
as §2

Experiment [10] in a line: qHTS RealTime-Glo MT Cell Viability Assay in HEK293 cells - 16 hour (AID 1224872). Also: nearly all actives have a fitted effect of over 50% in size. Also: potency is read from the fitted curve at half-maximal effect. A digest of the protocol: (§4)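 Cells + reagent dispensed (600 cells/well, HEK293) → 5 h at 37 C/5% CO2 → 23 nL compound in DMSO pinned → 40 h at 37 C → luminescence read at 0, 8, 16, 24, 32, 40 h.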
A short description of experiment [11]: qHTS RealTime-Glo MT Cell Viability Assay in HepG2 cells - 8 hour (AID 1224873). Also: nearly all actives have a fitted effect of over 55% in size. Also: potency is read from the fitted curve at half-maximal effect. A digest of the protocol:
as §3

Experiment [12] is described as follows: qHTS RealTime-Glo MT Cell Viability Assay in HEK293 cells - 40 hour (AID 1224874). Also: nearly all actives have a fitted effect of over 50% in size. Also: potency is read from the fitted curve at half-maximal effect. As to max response: % is scaled to controls: 0 for no effect and ±100 for the full control effect. The settings on record: RealTime-Glo luminescence; max response: hits give low values. In outline:
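Tox21 screen in HEK293 using RealTime-Glo MT chemistry, with cells and reagent co-dispensed. Luminescence proportional to viable cell number was captured at intervals during 40 h compound exposure at 37 C.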

Experiment [13] can be described thus: A CellTox Green Cytotoxicity Assay to monitor cytotoxicity in HepG2 cells - 16 hour (AID 1224876). Also: % is scaled to controls: 0 for no effect and ±100 for the full control effect; nearly all actives have a fitted effect of over 45% in size. In outline: (§5)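 Nonlytic assay: viable cells exclude the dye, so fluorescence scales with cell death. HepG2 at 600 cells/well, compounds added after 5 h, signal read across 40 h.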
Experiment [14] is described as follows: qHTS RealTime-Glo MT Cell Viability Assay in HepG2 cells - 32 hour (AID 1224877). Also: nearly all actives have a fitted effect of over 55% in size. Also: potency is read from the fitted curve at half-maximal effect. A digest of the protocol:
as §1

Experiment [15] in a line: A CellTox Green Cytotoxicity Assay to monitor cytotoxicity in HepG2 cells - 24 hour (AID 1224878). Also: % is scaled to controls: 0 for no effect and ±100 for the full control effect; nearly all actives have a fitted effect of over 45% in size. A digest of the protocol:
as §5

Experiment [16] in a line: A CellTox Green Cytotoxicity Assay to monitor cytotoxicity in HepG2 cells - 40 hour (AID 1224879). Also: nearly all actives have a fitted effect of over 40% in size. Also: potency is read from the fitted curve at half-maximal effect. In outline:
as §5

In experiment [17] the target is Thyrotropin receptor (Homo sapiens) (UniProt P16473). Nature of the experiment: qHTS assay to identify small molecule agonists of the thyroid stimulating hormone receptor (TSHR) signaling pathway (AID 1224843; calls by dose curve; also: % is scaled to controls: 0 for no effect and ±100 for the full control effect; nearly all actives have a fitted effect of over 45% in size). In outline: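 HEK293 cells stably bearing the thyrotropin receptor were plated at 800 cells/well and challenged with compound (30 min, RT). Accumulated cAMP was quantified via cAMP-d2 competing for cryptate-tagged antibody.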
Chain of Thyrotropin receptor (Homo sapiens) (P16473 whole entry, looked up): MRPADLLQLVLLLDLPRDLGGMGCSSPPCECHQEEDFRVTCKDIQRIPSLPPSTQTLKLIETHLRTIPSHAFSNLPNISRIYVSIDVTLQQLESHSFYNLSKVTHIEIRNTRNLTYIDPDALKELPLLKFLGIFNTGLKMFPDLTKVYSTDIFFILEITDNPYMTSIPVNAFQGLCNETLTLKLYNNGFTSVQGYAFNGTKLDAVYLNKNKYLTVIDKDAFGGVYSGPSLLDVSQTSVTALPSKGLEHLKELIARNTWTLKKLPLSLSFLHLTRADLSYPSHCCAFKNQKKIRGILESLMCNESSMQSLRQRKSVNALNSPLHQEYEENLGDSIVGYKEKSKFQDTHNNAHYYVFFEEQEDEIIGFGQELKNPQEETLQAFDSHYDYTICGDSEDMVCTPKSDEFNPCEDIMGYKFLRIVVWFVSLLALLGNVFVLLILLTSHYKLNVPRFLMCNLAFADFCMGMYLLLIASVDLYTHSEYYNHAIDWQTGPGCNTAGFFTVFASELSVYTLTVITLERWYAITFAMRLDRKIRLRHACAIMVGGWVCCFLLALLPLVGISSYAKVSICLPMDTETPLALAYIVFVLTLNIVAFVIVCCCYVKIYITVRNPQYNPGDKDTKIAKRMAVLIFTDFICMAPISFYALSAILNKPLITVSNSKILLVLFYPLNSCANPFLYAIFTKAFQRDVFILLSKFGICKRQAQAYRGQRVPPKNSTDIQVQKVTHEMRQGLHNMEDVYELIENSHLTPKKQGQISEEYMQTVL

Experiment [18] in a line: qHTS assay to identify small molecule agonists of H2AX - cell viability counter screen (AID 1224847; calls by dose curve; also: nearly all actives have a fitted effect of over 30% in size; also: potency is read from the fitted curve at half-maximal effect). A digest of the protocol:
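After overnight plating of 1000 CHO-K1 cells per well, a 15-concentration compound series was applied for 3 hr at 37C. Luminescence from CellTiter-Glo, read following 30 min at room temperature, reflected cell viability.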

Experiment [19] can be described thus: qHTS RealTime-Glo MT Cell Viability Assay in HEK293 cells - 32 hour (AID 1224868). Also: nearly all actives have a fitted effect of over 50% in size. Also: potency is read from the fitted curve at half-maximal effect. In outline:
as §4

The nature of experiment [20]: A CellTox Green Cytotoxicity Assay to monitor cytotoxicity in HEK293 cells - 24 hour (AID 1224875). A digest of the protocol: as §2

For `Cc1oc(C)c(C(=O)Nc2ccccc2)c1C`, the Potency result in experiment [1], in experiment [2], in experiment [6], in experiment [7], in experiment [8] and in [9] was “inactive” each time. Further, the Potency result in experiment [11], in [13], in experiment [14], in experiment [15] and in experiment [16] was “inactive” in each case. Further, in experiment [3], the compound was called inactive. The values for the Potency in experiment [4], in experiment [10] and in [12] were 17.2 µM (active), 34.7 µM (active) and 24.5 µM (active), respectively. In experiment [5], the activity change, positive = activation was -47.2%.

As to `CC[C@H](NC(=O)c1cc(F)ccc1NS(=O)(=O)c1cccc2cccnc12)c1ccccc1`, the Potency entry in experiment [17], in [2], in experiment [18], in experiment [7], in experiment [9] and in experiment [10] was “inactive” in each case. Also, the Potency result in experiment [13] and in experiment [15] was “inactive” in each case. Also, the Potency was 32.5 µM (active) in experiment [4]; 52 µM (active) in [6]; 52 µM (active) in experiment [8]; 41.3 µM (active) in experiment [11]; 52 µM (active) in [14]. The max response in [12] was -13%.

On to `CN(C)C(=O)Nc1ccc(Oc2ccc(Cl)cc2)cc1`, for which the Potency result in experiment [1], in experiment [2], in experiment [6], in experiment [7], in experiment [8] and in experiment [9] was “inactive” in each case. Also, the Potency entry in [11], in experiment [20], in [13] and in experiment [14] was “inactive” in each case. For the same compound, the result in experiment [3] was inactive. In addition, the Potency in [18] is 89.8 µM (active); in experiment [4], 13.7 µM (active); in experiment [19], 38.9 µM (active); in experiment [12], 34.7 µM (active). Further, the activity change, positive = activation in experiment [5] was -44.7%.

`CCOC(=O)CC(=O)C(=O)OCC`: the Potency result in experiment [17], in experiment [6], in experiment [7], in [8], in experiment [11] and in experiment [20] was “inactive” each time. Besides, the Potency result in [13], in experiment [14], in [15] and in [16] was “inactive” throughout. Further, the call in experiment [3] was inactive. Moreover, the Potency in [4] was 27.3 µM (active); in [12], 43.6 µM (active). The activity change, positive = activation in experiment [5] was -57.1%.

For `COc1cc2c(cc1OC)-c1cc(=Nc3c(C)cc(C)cc3C)n(C)c(=O)n1CC2`, the Potency result in experiment [1], in experiment [2], in [18], in experiment [6], in experiment [8] and in experiment [9] was “inactive” each time. The Potency entry in experiment [10], in [11], in experiment [20], in [13], in experiment [14] and in experiment [15] was “inactive” throughout. The result in [3] was inactive. Moreover, the Potency in experiment [4] is 13.3 µM (active); in experiment [16], 21.3 µM (active). Besides, the activity change, positive = activation in [5] was -48.8% [at 42.5 µM].

For the compound `COC(=O)CC(=O)C(C)(C)C`, the Potency result in [17], in [2], in experiment [18], in experiment [6], in [19] and in experiment [7] was “inactive” in each case. Also, the Potency entry in experiment [8], in [9], in experiment [10], in experiment [11], in experiment [20] and in experiment [13] was “inactive” throughout. Besides, the Potency entry in [14], in [15] and in experiment [16] was “inactive” each time.

As for `C=CC(C)=CCC=C(C)C`, the Potency entry in [1], in experiment [2], in experiment [18], in experiment [6], in experiment [19] and in experiment [7] was “inactive” each time. In addition, the Potency result in [8], in experiment [9], in [10], in experiment [11], in experiment [20] and in [13] was “inactive” each time. For the same compound, the Potency entry in experiment [14], in experiment [15] and in [16] was “inactive” in each case. The compound was called inactive in [3]. For the same compound, in experiment [12], the max response was 4.34%.

The values above are taken from PubChem BioAssay (Tox21).
